Laboratory results reported in publication PMC7862700, “An all-to-all approach to the identification of sequence-specific readers for epigenetic DNA modifications on cytosine”.

Columns and labels:
Test in all cases: DAPPL (digital affinity profiling via proximity ligation, sequencing); 10 mM Tris-HCl pH 7.5, 50 mM NaCl, 1 mM DTT, 4% glycerol, room temperature, 30 min; GST-TFs on glutathione beads, 16-mer random dsDNA library, 0.1% formaldehyde crosslink after washing; high values mean tight binding
Details in all cases: protein: recombinant; tags: N-terminal GST; dsDNA, one strand shown
GABPA = biological target: T1, GABPA (Homo sapiens, UniProt Q06546 1-454)
T1 sequence: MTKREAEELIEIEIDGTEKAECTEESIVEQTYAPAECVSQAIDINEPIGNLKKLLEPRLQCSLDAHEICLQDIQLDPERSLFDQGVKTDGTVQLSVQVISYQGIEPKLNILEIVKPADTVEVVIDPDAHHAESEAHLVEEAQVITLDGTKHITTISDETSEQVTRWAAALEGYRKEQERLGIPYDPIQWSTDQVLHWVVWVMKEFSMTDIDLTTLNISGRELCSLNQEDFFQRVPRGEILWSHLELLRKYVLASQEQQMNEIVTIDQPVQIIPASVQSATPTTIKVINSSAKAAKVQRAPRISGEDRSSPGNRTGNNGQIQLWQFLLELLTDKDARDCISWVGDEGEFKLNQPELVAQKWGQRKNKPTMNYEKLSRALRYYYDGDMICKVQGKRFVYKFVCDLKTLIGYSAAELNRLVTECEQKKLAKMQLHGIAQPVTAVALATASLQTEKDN
Outline: (§1)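 Human transcription factors were made in yeast as GST fusions, captured on glutathione beads and barcoded with DNA. With a tag-only sample included, the pool was incubated with 200 nmole of a random double-stranded 16-mer DNA library in Tris/NaCl/DTT/glycerol buffer at room temperature for 30 min, then crosslinked with 0.1% formaldehyde after washing, ligated by proximity, amplified and sequenced. For binding signal, each hexamer's read frequency for a factor is divided by its frequency for the tag-only sample.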

SPI1 = SPI1 (Homo sapiens, UniProt P17947 1-270)
Outline: as §1

SPIC = biological target: T2, SPIC (Homo sapiens, UniProt Q8N5J4 1-248)
T2 sequence: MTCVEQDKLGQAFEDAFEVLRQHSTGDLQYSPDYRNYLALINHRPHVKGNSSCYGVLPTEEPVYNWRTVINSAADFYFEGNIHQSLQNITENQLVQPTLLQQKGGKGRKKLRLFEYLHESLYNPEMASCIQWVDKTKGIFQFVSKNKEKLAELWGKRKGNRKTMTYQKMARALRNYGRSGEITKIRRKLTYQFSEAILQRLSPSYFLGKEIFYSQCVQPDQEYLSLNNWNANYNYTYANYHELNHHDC
Outline: as §1

ELF3 = biological target: T3, ELF3 (Homo sapiens, UniProt P78545 1-371)
T3 sequence: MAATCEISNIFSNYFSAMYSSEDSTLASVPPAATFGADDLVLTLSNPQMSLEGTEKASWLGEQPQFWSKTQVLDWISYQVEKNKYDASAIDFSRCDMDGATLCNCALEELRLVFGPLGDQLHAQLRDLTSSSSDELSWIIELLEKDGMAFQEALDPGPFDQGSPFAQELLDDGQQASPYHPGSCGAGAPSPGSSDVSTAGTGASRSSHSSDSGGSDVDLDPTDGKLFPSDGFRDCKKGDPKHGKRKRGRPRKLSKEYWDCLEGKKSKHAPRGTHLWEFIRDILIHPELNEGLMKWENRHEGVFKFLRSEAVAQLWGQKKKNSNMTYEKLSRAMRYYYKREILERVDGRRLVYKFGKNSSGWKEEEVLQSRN
Outline: as §1

ETV1 = ETV1 (Homo sapiens, UniProt P50549 1-477)
Outline: as §1

ELF5 = biological target: T4, ELF5 (Homo sapiens, UniProt Q9UKW6-2 1-255)
T4 sequence: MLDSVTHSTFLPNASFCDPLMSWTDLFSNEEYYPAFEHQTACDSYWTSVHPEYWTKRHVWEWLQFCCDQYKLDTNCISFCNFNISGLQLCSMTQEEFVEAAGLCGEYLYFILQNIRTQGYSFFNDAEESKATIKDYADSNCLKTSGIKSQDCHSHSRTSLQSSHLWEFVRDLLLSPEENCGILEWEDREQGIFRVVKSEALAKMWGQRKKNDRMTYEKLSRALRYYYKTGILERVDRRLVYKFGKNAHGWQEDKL
Outline: as §1

ETV3 = biological target: T5, ETV3 (Homo sapiens, UniProt P41162-2 1-143)
T5 sequence: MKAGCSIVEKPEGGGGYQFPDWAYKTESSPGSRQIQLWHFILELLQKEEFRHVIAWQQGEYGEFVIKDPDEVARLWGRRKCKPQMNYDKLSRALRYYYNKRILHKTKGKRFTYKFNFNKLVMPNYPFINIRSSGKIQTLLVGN
Outline: as §1

ELF1 = ELF1 (Homo sapiens, UniProt P32519 1-619)
Outline: as §1

ETV3L = biological target: T6, ETV3L (Homo sapiens, UniProt Q6ZN32 1-361)
T6 sequence: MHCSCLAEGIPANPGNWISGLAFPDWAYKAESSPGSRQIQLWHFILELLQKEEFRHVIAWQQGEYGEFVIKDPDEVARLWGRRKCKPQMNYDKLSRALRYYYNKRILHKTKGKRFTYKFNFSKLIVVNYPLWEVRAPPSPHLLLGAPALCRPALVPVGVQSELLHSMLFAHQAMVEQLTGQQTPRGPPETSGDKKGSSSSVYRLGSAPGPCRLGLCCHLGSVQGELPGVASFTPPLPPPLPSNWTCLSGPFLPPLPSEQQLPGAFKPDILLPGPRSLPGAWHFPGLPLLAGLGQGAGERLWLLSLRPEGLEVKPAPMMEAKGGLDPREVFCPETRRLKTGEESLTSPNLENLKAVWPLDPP
Outline: as §1

SPDEF = biological target: T7, SPDEF (Homo sapiens, UniProt O95238 1-335)
T7 sequence: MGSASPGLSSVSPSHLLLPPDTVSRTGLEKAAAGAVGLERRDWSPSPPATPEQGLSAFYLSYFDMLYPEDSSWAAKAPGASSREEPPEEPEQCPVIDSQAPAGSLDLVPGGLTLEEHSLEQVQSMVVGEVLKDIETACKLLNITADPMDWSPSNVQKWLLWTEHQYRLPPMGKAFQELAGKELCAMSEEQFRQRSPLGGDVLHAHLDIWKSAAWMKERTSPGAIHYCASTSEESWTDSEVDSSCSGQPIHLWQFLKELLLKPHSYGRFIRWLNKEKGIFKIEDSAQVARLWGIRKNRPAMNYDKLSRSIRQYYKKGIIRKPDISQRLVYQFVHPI
Outline: as §1

ETV6 = ETV6 (Homo sapiens, UniProt P41212 1-452)
Outline: as §1

Sequence of ETV1 (P50549 whole entry): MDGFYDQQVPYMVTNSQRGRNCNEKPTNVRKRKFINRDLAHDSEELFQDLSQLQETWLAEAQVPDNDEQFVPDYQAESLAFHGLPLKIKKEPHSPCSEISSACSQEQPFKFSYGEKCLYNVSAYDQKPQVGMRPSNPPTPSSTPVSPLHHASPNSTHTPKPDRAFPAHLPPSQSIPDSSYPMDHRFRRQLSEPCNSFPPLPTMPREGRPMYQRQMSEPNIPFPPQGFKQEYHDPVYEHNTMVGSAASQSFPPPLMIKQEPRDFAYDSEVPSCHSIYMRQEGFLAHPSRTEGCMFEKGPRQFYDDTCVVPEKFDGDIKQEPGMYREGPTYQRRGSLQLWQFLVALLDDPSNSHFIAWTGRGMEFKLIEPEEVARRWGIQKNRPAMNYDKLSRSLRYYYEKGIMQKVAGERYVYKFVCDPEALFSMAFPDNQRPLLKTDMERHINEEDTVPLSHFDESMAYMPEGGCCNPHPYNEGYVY
Sequence of ELF1 (P32519 whole entry): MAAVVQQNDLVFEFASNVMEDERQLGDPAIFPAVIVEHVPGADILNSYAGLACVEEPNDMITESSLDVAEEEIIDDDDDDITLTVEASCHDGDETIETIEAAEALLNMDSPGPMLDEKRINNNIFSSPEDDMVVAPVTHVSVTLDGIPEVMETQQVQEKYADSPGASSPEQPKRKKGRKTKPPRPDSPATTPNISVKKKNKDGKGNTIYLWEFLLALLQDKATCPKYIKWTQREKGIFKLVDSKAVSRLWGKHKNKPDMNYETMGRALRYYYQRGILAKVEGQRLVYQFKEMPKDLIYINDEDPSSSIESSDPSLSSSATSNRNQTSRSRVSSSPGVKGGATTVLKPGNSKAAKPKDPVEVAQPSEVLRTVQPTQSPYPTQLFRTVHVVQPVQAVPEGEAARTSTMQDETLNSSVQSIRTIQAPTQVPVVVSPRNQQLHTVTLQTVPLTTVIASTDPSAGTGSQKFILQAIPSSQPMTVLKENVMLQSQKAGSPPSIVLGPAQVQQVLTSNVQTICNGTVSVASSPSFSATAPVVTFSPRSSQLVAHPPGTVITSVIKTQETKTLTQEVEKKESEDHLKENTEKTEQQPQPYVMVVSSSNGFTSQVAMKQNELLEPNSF
Sequence of ETV6 (P41212 whole entry): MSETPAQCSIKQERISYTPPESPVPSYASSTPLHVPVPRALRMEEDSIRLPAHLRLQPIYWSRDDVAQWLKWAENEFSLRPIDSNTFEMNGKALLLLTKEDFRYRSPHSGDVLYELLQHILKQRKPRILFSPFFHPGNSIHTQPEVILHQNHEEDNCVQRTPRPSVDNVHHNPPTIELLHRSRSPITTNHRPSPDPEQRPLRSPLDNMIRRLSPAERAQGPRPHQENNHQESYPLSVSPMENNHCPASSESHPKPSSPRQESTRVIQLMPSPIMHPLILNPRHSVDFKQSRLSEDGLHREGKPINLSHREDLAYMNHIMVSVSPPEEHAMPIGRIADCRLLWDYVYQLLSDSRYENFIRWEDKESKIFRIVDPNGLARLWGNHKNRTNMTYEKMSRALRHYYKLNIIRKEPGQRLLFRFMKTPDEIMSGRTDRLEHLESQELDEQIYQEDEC

| Sequence | binding signal (GABPA) | binding signal (SPI1) | binding signal (SPIC) | binding signal (ELF3) | binding signal (ETV1) | binding signal (ELF5) | binding signal (ETV3) | binding signal (ELF1) | binding signal (ETV3L) | binding signal (SPDEF) | binding signal (ETV6) |
| --- | --- | --- | --- | --- | --- | --- | --- | --- | --- | --- | --- |
| ATGAGG | 1.03 fold enrichment (6-mer frequency, TF over GST control) | 1.4 fold enrichment (6-mer frequency, TF over GST control) | 1.06 fold enrichment (6-mer frequency, TF over GST control) | 1.17 fold enrichment (6-mer frequency, TF over GST control) | 1.01 fold enrichment (6-mer frequency, TF over GST control) | 1.11 fold enrichment (6-mer frequency, TF over GST control) | 1.01 fold enrichment (6-mer frequency, TF over GST control) |  |  |  |  |
| CACGGC |  | 1.01 fold enrichment (6-mer frequency, TF over GST control) | 1.03 fold enrichment (6-mer frequency, TF over GST control) |  | 1 fold enrichment (6-mer frequency, TF over GST control) |  |  | 1.04 fold enrichment (6-mer frequency, TF over GST control) | 1.07 fold enrichment (6-mer frequency, TF over GST control) | 1.03 fold enrichment (6-mer frequency, TF over GST control) | 1.05 fold enrichment (6-mer frequency, TF over GST control) |
